Rows were chosen to be rich in hits. Some 12% of all compounds tested hit in one or more screens of this group.
G9a block: inhibitors of human histone lysine methyltransferase G9a. Q96KQ7. G9a H3K9 monomethylation, AlphaScreen, 2 h. Potency, µM (series often up to 102 µM), inactives show at the highest dose activity, negative = inhibition, hits mostly inhibitors. 8.8% of 350,000 active. AID 504332; note: % is set by controls: 0 for no effect and ±100 for the full control effect; nearly all actives have a fitted effect of over 75% in size
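AlphaScreen read-out: biotin-H3K9 peptide (500 nM) methylation by 20 nM enzyme with 20 uM SAM, 2 h at room temperature after 15 min compound preincubation; anti-monomethyl H3K9 antibody plus donor/acceptor beads, 10 min dark.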
HP1b binding inh: inhibitors of HP1-beta chromodomain binding to methylated histone tails; P83916; AlphaScreen HP1-beta / biotin-H3K9me3 peptide binding; Potency, µM (highest dose often 114 µM), for the others: at the top dose activity change, negative = inhibition, most hits filed as inhibitors; 0.56% of 390,000 active; AID 540317; note: nearly all actives have a fitted effect of over 70% in size
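AlphaScreen: HP1-beta (50 nM) preformed 30 min with biotin-H3(1-18)K9me3 peptide (50 nM) in PBS pH 7.4, 0.01% Tween-20. Compound added for 30 min at RT, then streptavidin donor/nickel chelate acceptor beads (10 ug/mL) for 30 min.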
BAZ2B block: BAZ2B (human) inhibition; Q9UIF8; AlphaScreen BAZ2B-H3K14Ac peptide displacement; Potency, µM (top dose mostly 114 µM), without a hit: at the highest dose activity change, negative = inhibition, usual class: inhibitors; 4.4% of 360,000 active; note: % is set by controls: 0 for no effect and ±100 for the full control effect; nearly all actives have a fitted effect of over 60% in size
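Multi-concentration screen (max 110 uM) measuring displacement of acetylated histone H3 peptide from BAZ2B by AlphaScreen, using 50 nM protein, 50 nM peptide and 10 ug/mL streptavidin donor plus Ni-chelate acceptor beads.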
JMJD2A Tudor: blocks the human JMJD2A Tudor domain; O75164; AlphaScreen JMJD2A-Tudor / H3K4me3 peptide binding; Potency, µM (highest dose often 114 µM), without a hit: at the top dose activity change, negative = inhibition, most hits filed as inhibitors; 4.4% of 390,000 active; note: % is set by controls: 0 for no effect and ±100 for the full control effect; nearly all actives have a fitted effect of over 50% in size
Sfp PPTase inh: blocks B. subtilis Sfp PPTase activity; AID 1490; 3.5% of 310,000 active; Biochemical Sfp PPTase activity, qHTS; Potency, µM, for the others: largest response in the series, negative = inhibition, most hits filed as inhibitors; Q9F4F7;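 note: the enzyme is Sfp with the accession as filed and its product quenches rhodamine fluorescence; 0% = enzyme reaction without inhibitor and -100% = no enzyme wells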
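Fluorescence-quenching assay: 15 nM Sfp-PPTase preincubated 15 min at room temperature with compound, then 5 uM rhodamine-CoA and 12.5 uM BHQ-2-labelled YbbR peptide added. Fluorescence (ex 525/em 598 nm) read at start and after 30 min; difference gives rate.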
Numbers without * were called inactive; ? = inconclusive; nt = no result given; [ ] = another dose, or the depositor's remark. Calls come from the whole dose curve; as a rule, active = well fitted curve in the direction sought with a large enough effect; inconclusive = small, poorly fitted or top-dose-only effect, or another doubt; inactive = no such curve, though single readings can be large; an effect the other way counts as inactive or inconclusive. Potency is the fitted concentration of half-maximal effect.

SMILES	G9a block	HP1b binding inh	BAZ2B block	JMJD2A Tudor	Sfp PPTase inh
CC1(c2nnc(-c3ccc(Cl)cc3)o2)CC(c2ccc(Cl)cc2)=NO1 (centres undefined)	19%[12.7 µM]	34%	36%	-4%	-5%
O=C(C(Cc1ccccc1)n1cccc1)N1CCN(c2cccc(Cl)c2)CC1 (centres undefined)	?	23%	-34%	-18%	13%
Cc1ccc(/C=C/C(=O)Nc2cccnc2)o1	3.5µM*	?	1%	?	-15%
CCCCOc1ccc(C(=O)N/C(=C/C=C/c2ccccc2)C(=O)O)cc1	50µM*	20%	?	-24%	-11%
O=C(/C=C/c1ccco1)NC(=S)Nc1ccccc1O	32µM*	?	40µM*	-8%[11.4 µM]	-54%
COc1cccc(/C=C2/NC(=O)NC2=O)c1OCC(=O)Nc1ccccc1	-6%	36%	-4%	-16%	10%
Nc1ccc(Cl)cc1C(=O)OCC(=O)NC1CCS(=O)(=O)C1 (centres undefined)	30%	14%	-1%	-6%	6%
O=C(O)c1cccc(N2C(=O)c3ccc(C(=O)c4cccc([N+](=O)[O-])c4)cc3C2=O)c1	56µM*	35%	-18%	-14%	-3%
O=C1OCc2ccc(NC(=O)c3ccccc3C(=O)O)cc21	?	10%	-18%	-11%	5%
CCN(CC)C(=O)CSc1ncnc2sc(C)c(C)c12	nt	24%	2%	-3%[57.1 µM]	8%
CCOC(=O)c1ccc(NS(=O)(=O)c2ccc3c(c2)OCCO3)cc1	-31%[59 µM]	35%	6%[57.1 µM]	-31%	nt
NS(=O)(=O)c1ccc(NC(=S)N2CCN(Cc3ccc4c(c3)OCO4)CC2)cc1	-106%[59 µM]	-1%	-37%	-22%	22µM*
O=C(NCC1CCCO1)C(c1ccc(N2CCOCC2)cc1)N(C(=O)Cn1nnc2ccccc21)c1ccccc1F (centres undefined)	8%	41%	-21%	-5%	8%
CCn1c(N2CCN(S(=O)(=O)c3ccccc3C(F)(F)F)CC2)nc2ccccc21	50µM*	9%	?	-14%[57.1 µM]	-5%
COc1cc(C2c3c(-c4ccccc4)n[nH]c3C(=O)N2c2ccccc2)ccc1O (centres undefined)	-10%	4%	-19%	-31%	4%
Cc1cc(C)n(Cc2ccc(C(=O)N/N=C/c3ccc(-c4ccc([N+](=O)[O-])cc4)o3)o2)n1	-24%	?	20µM*	50µM*	?
O=C1OC(c2ccccc2)/C(=C(/O)c2ccccc2)C1=O (centres undefined)	-8%[12.7 µM]	0%	0%	35µM*	-10%
CC(C)(O)C(=O)NNC(=S)Nc1cccc(C(F)(F)F)c1	7.9µM*	29%	-7%	-13%	8%
C/C(=N/NC(=O)c1cnccn1)c1cccs1	-10%[59 µM]	29%	?	25µM*	-7%
CN(C)c1ccc(CNC(=O)c2ccc(Cn3c(SCc4ccccc4)nc4cccnc43)cc2)cc1	10µM*	-7%	?	?	nt
O=C(c1cccc([N+](=O)[O-])c1)c1ccc2[nH]c(=O)[nH]c2c1	79µM*	24%	-12%	-6%	-6%
O=C(C[n+]1ccc(Cc2ccccc2)cc1)Nc1ccc([N+](=O)[O-])cc1Cl	-9%	45%	-37%	-35%	11%
Cc1ccc(NC(=O)COc2ccccc2)cc1Cl	45%	53%	7%	21%	13%
CC1Cc2nc(SCC(=O)NC3CCCCC3)n(C)c(=O)c2S1 (centres undefined)	-26%[59 µM]	33%	7%	-26%	20µM*
COc1ccc(C(NC(=O)c2cccc(F)c2)c2ccccc2)cc1 (centres undefined)	?	10%	11%	-12%	18%
Cc1ccc(C(c2nnnn2CS(=O)(=O)c2ccc(C)cc2)N2CCN(c3ncccn3)CC2)cc1 (centres undefined)	-5%[59 µM]	21%	4%	-7%	14%
CC1CCCN(S(=O)(=O)c2cc(C(=O)NCc3ccco3)ccc2Cl)C1 (centres undefined)	nt	6%	nt	?	nt
COc1ccc(CCNC(=O)c2cc(-c3cc(Cl)cc(Cl)c3)oc2C)cc1	-21%	11%	-38%	-12%	4%
CCc1c(C)nc(SCC(=O)c2ccc(C)c(C)c2)[nH]c1=O	8%[12.7 µM]	20%	-4%	-24%	-5%
CC(C)c1ccccc1NCC(=O)N1CCN(Cc2ccccc2)CC1	50µM*	24%	-33%	-29%	9%

Screening results deposited in PubChem BioAssay by National Center for Advancing Translational Sciences (NCATS).
